This is an account of results in article PMC6212790, “How bacterial xenogeneic silencer rok distinguishes foreign from self DNA in its resident genome”.

In all, about 33,000 sequences were measured (“e-score”: median about -0.037, highest 2% from about 0.34 on). This excerpt belongs to a sample that is enriched for the highest values.

This experiment has as its target T1, GST-Rok (full length) (Bacillus subtilis subsp. subtilis str. …, UniProt O34857 1-191).
T1 sequence: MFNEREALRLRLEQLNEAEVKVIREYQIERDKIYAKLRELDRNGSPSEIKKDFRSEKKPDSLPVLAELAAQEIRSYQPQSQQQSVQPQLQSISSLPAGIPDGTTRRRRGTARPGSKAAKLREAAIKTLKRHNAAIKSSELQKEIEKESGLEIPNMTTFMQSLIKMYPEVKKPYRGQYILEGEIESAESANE
Kind of experiment: protein binding microarray; Rok is a gene silencer of Bacillus subtilis; high values mean tight binding. The following applies: protein: recombinant; tags: GST (pTH5325, pDEST15-Magic modified); dsDNA, one strand shown. Summed up:
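Each has a 25-mer constant primer and a 35-mer variable part from a de Bruijn sequence of order 10, covering every non-palindromic 8-mer at least 32 times (palindromic 16). Preference for each 8-mer is given as a rank-based, unitless enrichment score (E-score). Its range runs from 0.5 (most favored) to −0.5 (most disfavored).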
In the case of AAGCAAGG, the binding signal was -0.19 E-score. To AGCCTTAG belongs -0.181 E-score; to AAAAGGAG, -0.188 E-score. On to GTATCCTA, for which the binding signal is 0.13 E-score. Take CATAGATA: the binding signal is 0.3 E-score.

Consider CATTTCGA, for which the binding signal was -0.0105 E-score. Regarding CGCGATGC, the binding signal is -0.0559 E-score. To TCCGTAGA belongs 0.118 E-score. For CTGCGCTA the value was -0.143 E-score. For AATATCTA, the binding signal is 0.392 E-score.

Consider ACCTTGCG, for which the binding signal is -0.00332 E-score.

Consider CAATATAC, for which the binding signal came out at 0.34 E-score. For CGTAAATC, the binding signal came to 0.0869 E-score. For AGTAATTC the value was 0.29 E-score; for ATACATAC, 0.372 E-score; for AATATCTC, 0.203 E-score. As to AACTACTT, the binding signal amounted to 0.418 E-score. Consider AACAACTA, for which the binding signal is 0.292 E-score. To AGGTAGAA belongs 0.419 E-score; to CAATGATG, 0.161 E-score; to CCTATATA, 0.123 E-score.

In the case of CGATCTAG, the binding signal amounted to 0.214 E-score. For CCTATGAA the value was -0.0665 E-score. For CCAGCATA the value was -0.0442 E-score; for AATTTTAT, 0.273 E-score. To GTTATGTA belongs 0.269 E-score; to ATGTAGAA, 0.423 E-score. Consider ATCTAATG, for which the binding signal worked out at 0.241 E-score. For ACTAGATA the value was 0.402 E-score. For the sequence GGTAGACA, the binding signal is 0.0655 E-score.

Regarding AGGTAGAT, the binding signal was 0.359 E-score.

ACTGATAT: the binding signal amounted to 0.242 E-score. To AAATTCTA belongs 0.402 E-score. For ATGGTATA the value was 0.381 E-score; for CTATAATA, 0.355 E-score. For AGCAGTAT the value was 0.015 E-score.

As for AGTAATAC, the binding signal amounted to 0.26 E-score. To ATACGATA belongs 0.366 E-score; to TTTATAAA, 0.367 E-score; to CAGGGTTC, -0.172 E-score.

As to AGTAGATC, the binding signal is 0.324 E-score. To CAACTTAC belongs 0.216 E-score. For the sequence AATTGGTC, the binding signal was 0.0556 E-score. As to ACACAAGC, the binding signal was found to be -0.0939 E-score. Consider GCTGCTGA, for which the binding signal is -0.177 E-score. For ATGCTAGC the value was 0.313 E-score; for CGACTGAC, 0.00526 E-score.

On to TACTCTGA, for which the binding signal is -0.0307 E-score. To CGTATATA belongs 0.28 E-score; to ATTGTACG, 0.266 E-score. For ACGTTCAA the value was -0.0397 E-score; for GGTCGGGA, -0.156 E-score; for GGGAATGA, -0.0881 E-score.

CGATATCG: the binding signal is 0.243 E-score. As to TACAAACA, the binding signal amounted to 0.369 E-score.

GTAGCTAC: the binding signal was 0.436 E-score. For CGATGGAA the value was 0.0214 E-score; for ATCGATAC, 0.213 E-score; for GCTATCAA, 0.164 E-score.

Consider ACCGTACT, for which the binding signal was 0.0822 E-score. Regarding AGTAATAT, the binding signal is 0.402 E-score.

AGGTCCAG: the binding signal came to -0.187 E-score.

For AGTATTAA, the binding signal worked out at 0.29 E-score.

On to ATTAGTTC, for which the binding signal amounted to 0.172 E-score. Turning to ACAACTCA, the binding signal was 0.097 E-score. Take ATTGTTAC: the binding signal was 0.15 E-score. For ATTTAGGC the value was -0.0308 E-score; for CATCATTA, 0.0295 E-score. For the sequence AAAACTAC, the binding signal turned out to be 0.453 E-score. For GTAGTACA the value was 0.236 E-score; for ACAACGAC, 0.0795 E-score; for AGAGTAAT, 0.197 E-score. For ATTGATCG the value was 0.0726 E-score; for CTATTGTC, -0.0651 E-score; for GATAGCGA, 0.106 E-score. For GATATACA the value was 0.25 E-score; for ATATACCA, 0.411 E-score.

Consider CCGTACAA, for which the binding signal stood at 0.188 E-score.

For the sequence ACATGTAG, the binding signal turned out to be 0.338 E-score. Turning to AGTATTTA, the binding signal stood at 0.344 E-score. On to CTTACCTC, for which the binding signal worked out at 0.143 E-score. For ACTCCTAT the value was 0.122 E-score. To CCGGTAAA belongs 0.107 E-score; to AATGCACG, -0.0533 E-score. For AGGTTCAT the value was -0.0409 E-score; for ATGAAATC, 0.029 E-score. Consider GATGGGAA, for which the binding signal was -0.056 E-score. To AGATAGAC belongs 0.108 E-score; to ATGGTAAC, 0.214 E-score; to ATTACCTA, 0.382 E-score. With CGTACTGC, the binding signal was 0.0418 E-score. Turning to GTAATGTA, the binding signal was 0.364 E-score.

As to GTTGAGGA, the binding signal was -0.0613 E-score. To ATATAATC belongs 0.152 E-score.

As to AACTATTA, the binding signal was 0.431 E-score. For GATCAGAA the value was 0.11 E-score; for TAGTACCA, 0.166 E-score; for AATACTAA, 0.37 E-score. For GCAAGTAA the value was -0.0735 E-score; for AATATTAC, 0.239 E-score; for ATAGTTTC, 0.398 E-score. To CTTTATAC belongs 0.226 E-score. Regarding AATATTCG, the binding signal amounted to 0.255 E-score. To ACTTTCTC belongs 0.0817 E-score; to ATTACTAG, 0.398 E-score.

In the case of ACAAACTG, the binding signal was 0.127 E-score. To ATAACATG belongs 0.152 E-score; to CATTTGCG, -0.059 E-score. For CCCAAACC the value was -0.181 E-score. To AGCGGCTC belongs -0.196 E-score; to AGTATTAC, 0.26 E-score; to GCTATTAC, 0.269 E-score. On to CTTTACGC, for which the binding signal is 0.177 E-score.

As to CTAATTTC, the binding signal amounted to 0.162 E-score. To TGTAGACA belongs 0.159 E-score. As to GAGCCCAA, the binding signal is -0.192 E-score. To AGTTATGG belongs 0.209 E-score; to CTTCTATC, 0.265 E-score; to ACCAGAGG, -0.0915 E-score. To GATATCAA belongs 0.208 E-score; to CAGCGTGA, -0.12 E-score; to CGTAAGGC, -0.174 E-score.

Take GGAAGGTA: the binding signal was 0.0109 E-score. For ATTATATA the value was 0.468 E-score; for CTCAACTA, 0.13 E-score; for AATTCTAT, 0.31 E-score.

As for AGTAATAA, the binding signal came out at 0.197 E-score.

As to GATCAATA, the binding signal is 0.157 E-score.

Turning to GAATGGGA, the binding signal came out at -0.15 E-score. For GTAAAGAA the value was 0.0756 E-score; for AATCTAAC, 0.189 E-score; for AGCCATAT, 0.162 E-score.

As to CACTATCA, the binding signal amounted to 0.219 E-score.

With AATGTAGT, the binding signal came out at 0.363 E-score. Turning to AACATTAC, the binding signal is 0.214 E-score. For AACATCTA the value was 0.236 E-score; for TCATATAA, 0.192 E-score; for CAAAACTG, -0.0906 E-score.

With TCAAGCAA, the binding signal stood at -0.0617 E-score. To AATAATGG belongs 0.103 E-score. For the sequence AATTCTAC, the binding signal was 0.435 E-score. For TAGCTAAA the value was 0.214 E-score; for GAAAATAA, 0.145 E-score. For GTAGCTAA the value was 0.373 E-score; for ATATAGCG, 0.349 E-score. For CCAGTTTC the value was -0.0817 E-score; for CCAAAATA, 0.164 E-score.

With GCTGGCAC, the binding signal was -0.181 E-score. For TGGCCGAA the value was -0.123 E-score. For GCCAAGTA the value was 0.107 E-score; for TCCTACAA, 0.0302 E-score. In the case of GCTCCGGA, the binding signal came to -0.102 E-score. To ACTAGTCA belongs 0.352 E-score. To ATTTTATG belongs 0.251 E-score; to CTAATTAC, 0.329 E-score; to TCTATAGA, 0.36 E-score. To CTATAAGA belongs 0.244 E-score; to CGGCATGA, -0.101 E-score; to AAAGAACA, -0.199 E-score.

Regarding GTACGATA, the binding signal was 0.252 E-score. On to CCATTTAC, for which the binding signal was found to be 0.0848 E-score. To GAAGTTGC belongs 0.0518 E-score; to GGAGCAGA, -0.132 E-score.

For the sequence GTGTAGAA, the binding signal was 0.292 E-score. In the case of TGATAGAA, the binding signal was found to be 0.388 E-score. As to CGTGATAA, the binding signal is 0.124 E-score. To GGTACTAC belongs 0.212 E-score. For CATAAAAG the value was 0.102 E-score; for AGAGCTTA, -0.044 E-score.

ATATATAT: the binding signal was 0.471 E-score. For AGGCTTCG the value was -0.0947 E-score; for CGAATCTA, 0.305 E-score; for ATATAGGG, -0.0461 E-score. For CTTTTATC the value was 0.118 E-score; for AGGTAATC, -0.0361 E-score. For AGTTCGTC the value was 0.0184 E-score; for ACAGTTAC, 0.278 E-score.

For the sequence ACGCAGTA, the binding signal turned out to be 0.125 E-score. In the case of CAATATCA, the binding signal came out at 0.183 E-score.

In the case of CATATGCA, the binding signal is 0.117 E-score.

AAATATGC: the binding signal was 0.223 E-score.

AGCAAGCG: the binding signal came to -0.0451 E-score.

On to ACTGTCAC, for which the binding signal was found to be 0.011 E-score. To TAAGCTGA belongs -0.0981 E-score; to AGTAGTTA, 0.434 E-score; to AAGTTTGA, -0.0342 E-score. For the sequence AATGTTGT, the binding signal came out at 0.154 E-score. To AATATATA belongs 0.469 E-score; to AATATAGT, 0.359 E-score; to GGTATAAA, 0.383 E-score.

On to AATATTGA, for which the binding signal amounted to 0.287 E-score.

Take AGTAGAAA: the binding signal was found to be 0.42 E-score. As to ATGCGGCA, the binding signal was 0.0193 E-score. To ATAACTAT belongs 0.407 E-score. As for TAATACGA, the binding signal was 0.377 E-score. To AAAAAATA belongs 0.314 E-score; to CGATAGAG, -0.134 E-score.

In the case of ATATTTTA, the binding signal was 0.412 E-score.

With ACGAAACC, the binding signal is -0.0947 E-score. For AGGATTCA the value was -0.117 E-score; for AACGTTAT, 0.216 E-score; for CTACCAAC, 0.164 E-score. To GCGGTAGC belongs 0.0476 E-score. To AATATATT belongs 0.41 E-score.

CGATAGTC: the binding signal was -0.0533 E-score. For CGTACTAA the value was 0.217 E-score. As to ACATTTAC, the binding signal amounted to 0.313 E-score.

In the case of GGACTATA, the binding signal was 0.0812 E-score. For AATACTCA the value was 0.174 E-score; for ATATATTG, 0.372 E-score. For CTCTACAA the value was 0.0924 E-score; for AATTGTAC, 0.341 E-score; for GATGGACC, -0.171 E-score. To CAAATCTC belongs 0.0513 E-score; to AGTAGCCA, -0.0245 E-score; to CGAGGTCC, -0.0704 E-score.

CGGTAGAG: the binding signal turned out to be 0.0632 E-score.

Consider CAAACAAC, for which the binding signal came out at 0.00627 E-score.

Turning to CGGTAATC, the binding signal stood at -0.0198 E-score. To CCTATCTC belongs 0.168 E-score.

As to AGTCCCAT, the binding signal turned out to be -0.144 E-score.

For the sequence AATTTTAG, the binding signal was determined as 0.222 E-score. To ATAGTTTA belongs 0.346 E-score.
